# Pf growth 96h – P. falciparum growth inhibition at 96 hours; actives 6.9% (n = 320,000); P. falciparum luciferase reporter growth, 96 h; Potency, µM (top dose mostly 28.7 µM), without a hit: top-dose activity change, negative = inhibition, most hits filed as inhibitors; also: % is scaled to controls: 0 for no effect and ±100 for the full control effect
#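 Readout is luminescence from an integrated firefly luciferase in P. falciparum. Red cells, 2% hematocrit and 0.05% parasitemia final, were cultured with compound through two parasite generations (96 hours) at 37 C, 5% CO2.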
# NS1 inh – blocks influenza NS1 protein function; Potency, µM (doses to about 46.1 µM), for the others: at the highest dose activity, positive = more growth; actives 0.4% (n = 270,000); AID 2326; calls by dose curve; also: actives are rising curves; nearly all actives have a fitted effect of over 50% in size
#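 Compounds were scored for reversing the slow growth caused by influenza A NS1 in S. cerevisiae, measured by optical density at 600 nm. Assay medium contained 2% galactose at pH 6.0; NS1-free yeast of the same strain were the positive control.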
# Pf growth 48h – inhibits P. falciparum growth in the first generation, 48 h | P. falciparum luciferase growth in erythrocytes, 48 h | Potency, µM (highest dose often 28.7 µM), for the others: top-dose activity change, negative = inhibition, usual class: inhibitors | actives 5.9% (n = 310,000); also: % is scaled to controls: 0 for no effect and ±100 for the full control effect
#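 Here the parasites carry a stable luciferase gene and grow inside erythrocytes in Albumax-based RPMI medium with compound for one erythrocytic cycle. Activity is scored as loss of luminescent signal.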
# SARS PLpro yeast – inhibitors of SARS-CoV papain-like protease in yeast | Potency, µM (doses to about 32.9 µM), for the others: at the top dose activity, positive = growth rescue, usual class: activators | actives 0.19% (n = 330,000) | AID 485353 | S. cerevisiae expressing SARS-CoV PLpro, growth rescue; calls by dose curve; also: 0% is about no effect; nearly all actives have a fitted effect of over 55% in size
# An asterisk follows results filed as active; ? = inconclusive; nt = no result shown; [ ] = remark or other dose. In the library only some 10% were active in any assay of this set; here they are far more common. Unless noted, calls follow the shape of the dose curve; as a rule, active = well fitted inhibition curve with a large enough effect; inconclusive = small, poorly fitted or top-dose-only effect, or another doubt; inactive = no such curve, though single readings can be large or run the other way. Potency is read from the fitted curve at half-maximal effect.
SMILES,Pf growth 96h,NS1 inh,Pf growth 48h,SARS PLpro yeast
Brc1ccc(C2C3=C(Nc4ncnn42)c2ccccc2OC3c2ccncc2)cc1 (stereo unspecified),nt,6.8%,13.1µM*,3.2%
CCCN(CCC)S(=O)(=O)c1ccc(C(=O)Nc2cc3oc4ccccc4c3cc2OC)cc1,-0.6%,2.8%,10.4µM*,22.0%
CCOC(=O)c1ccc(NC(=S)NCCCN2CCCC2=O)cc1,2.62µM*,5.9%,44.0%,-0.5%
COc1ccc(CN2CC(C(N)=O)Oc3ccccc32)cc1F (stereo unspecified),11.4%,-11.9%,18.8%,-1.8%
CC(OC(=O)c1ccc(Cl)nc1)C(=O)N1CCc2ccccc21 (stereo unspecified),2.7%,nt,?,0.5%
COc1ccc(OC)c(/C=C2\Oc3cc(OCC(=O)N4CCC(C(=O)O)CC4)ccc3C2=O)c1,-12.1%,?,-6.9%,2.3%
Cc1ccc(C(=O)NC(C)c2ccccc2)o1 (stereo unspecified),-7.9%,7.6%,0.8%,8.1%
CCOc1ccccc1-c1ccc(C(=O)NCc2ccccc2)o1,7.38µM*,-19.2%,?,-25.5%
CC(=O)NC1C(=O)N(Cc2ccccc2)c2ccc(Br)cc21 (stereo unspecified),?,?,40.2%,-0.9%
CCOC(=O)c1c(NC(=O)CC)sc2c1CCN(Cc1ccccc1)C2,14.3%,-17.6%,?,-3.6%
C[C@@H]1CC=C[C@@H]2[C@H]1C(=O)N(Cc1ccccc1)[C@H]2c1cccc(Br)c1,nt,nt,nt,-82.1%
O=C(NC1CCCCC1)C(=O)N(Cc1cccnc1)C(C(=O)NCc1ccco1)c1ccccc1 (stereo unspecified),5.22µM*,nt,-27.2%,4.9%
O=C(c1nn(Cc2ccccc2)c(=O)c2ccccc12)N1CCN(C/C=C/c2ccccc2)CC1,7.38µM*,-4.9%,11.7µM*,4.5%
CCCCCCc1cc2cc(-c3nnc(-c4ccccc4OC)o3)c(=O)oc2cc1O,nt,4.0%,3.7µM*,-15.1%
Cc1ccc(NC(=S)N/N=C/c2ccc([N+](=O)[O-])s2)cc1,31.4%,-36.8%,9.28µM*,-127.2%
CCCCN(C)c1nc(-c2ccco2)c2c(c1C#N)CC(C)(C)OC2,2.94µM*,-45.8%,nt,-6.1%
CC1CCCC(C)N1CCCNC(=O)c1ccc2c(c1)NC(=O)c1ccccc1S2 (stereo unspecified),?,-15.1%,4.15µM*,-1.7%
CCOC(=O)C1=C(COC(=O)c2ncc(Cl)c(Cl)c2Cl)NC(=O)NC1C (stereo unspecified),1.1%,nt,1.7%,nt
Cc1c(C(=O)NNC(=O)c2cccnc2)cccc1[N+](=O)[O-],nt,nt,nt,-0.6%
CCOCCCn1c(=NC(C)=O)c(C#N)cc2c(=O)n3cccc(C)c3nc21,?,2.4%,67.1%,-0.3%
CCOC(=O)c1c(NC(=O)C2COc3ccccc3O2)sc(C)c1C (stereo unspecified),7.0%,-3.2%,5.86µM*,4.8%
COc1cc(C(=O)OCCNC(=O)c2ccncc2)cc(OC)c1OC,?,-0.7%,-8.1%,?
COc1cc2[nH]c(=O)n(CCC(=O)N3CCN(c4cc(Cl)ccc4C)CC3)c(=O)c2cc1OC,-0.4%,18.6%,11.7µM*,-0.8%
CCOC(=O)Cc1ncccc1C(=O)Nc1ccc(Oc2ccccc2)cc1,11.7µM*,nt,8.28µM*,-2.2%
COc1ccccc1CNC(=O)CS(=O)(=O)Cc1ccccc1,2.62µM*,3.0%,8.6%,5.5%
SMILES,Pf growth 96h,NS1 inh,Pf growth 48h,SARS PLpro yeast
O=C(CSc1nnc(NC(=O)C2CC2)s1)NCc1ccccc1,0.7%,5.6%,6.4%,1.8%
CCOc1ccc(C(C(=O)NC2CCCC2)N(Cc2ccccc2)C(=O)c2nsc(Cl)c2Cl)cc1 (stereo unspecified),?,0.8%,13.1µM*,?
COCCN(Cc1nc2ccccc2c(=O)[nH]1)C(=O)c1cccc(S(=O)(=O)N2CCCC2)c1,-29.0%,nt,?,-1.1%
CC(C(=O)Nc1cccc([N+](=O)[O-])c1)N1CCN(C/C=C/c2ccccc2)CC1 (stereo unspecified),13.1µM*,-2.9%,?,-16.9%
CN1CCN(C(=O)c2ccc3c(c2)N(Cc2cccc(Cl)c2)C(=O)c2ccccc2S3=O)CC1 (stereo unspecified),nt,17.0%,nt,nt
C=CC[N+]1(CC#Cc2ccccc2)CCCC1,20.5%,4.9%,?,0.1%
CCOc1ccc(Nc2nc3cc(S(=O)(=O)N(CC)CC)ccc3o2)cc1,nt,-5.0%,10.4µM*,1.2%
Cc1c(Cl)cccc1NC(=O)C1CCCN(S(C)(=O)=O)C1 (stereo unspecified),-11.2%,6.1%,?,-5.5%
Cc1nc2ccccc2c(=O)n1NC(=O)c1c(O)c2c(n(CC(C)C)c1=O)CCCC2,-17.9%,-120.8%,?,-88.1%
O=C(CSc1nnc(CCc2ccccc2)n1-c1ccc(Cl)cc1)c1ccccc1,?,?,-1.9%,21.7%
Cc1ccc(C)c(CN2C(=O)c3ccccc3S(=O)c3ccc(C(=O)N4CCN(c5ccccn5)CC4)cc32)c1 (stereo unspecified),?,nt,11.7µM*,2.4%
C[C@@H](C[C@H](N)C(=O)O)C(=O)O,nt,-1.7%,nt,nt
CCOC(=O)c1cccc(OCC(O)CNCCOc2ccccc2F)c1 (stereo unspecified),11.4%,-5.1%,6.6%,9.1%
Oc1ccc(Nc2nc(N3CCCC3)c3ccccc3n2)cc1,7.3%,-9.1%,0.465µM*,-7.5%
Cc1ccc(C)c(N2C(=O)CC(Cc3ccccc3)C2=O)c1 (stereo unspecified),14.7µM*,-1.8%,1.6%,-1.1%
Cc1oc(-c2ccccc2)[n+]([O-])c1C,-26.6%,-6.7%,9.3%,0.2%
CCN(CC)S(=O)(=O)c1ccc(N2CCOCC2)c(NC(=O)C(=O)c2c(-c3ccccc3)cc3ccccn23)c1,nt,2.3%,6.57µM*,-23.9%
O=[N+]([O-])c1ccc(O)c(C=Nc2ccc3nc(-c4ccccc4)[nH]c3c2)c1,1.47µM*,-27.7%,-9.2%,-40.9%
Cc1cnn(-c2cc(N/N=C/c3cccc(F)c3)ncn2)c1,1.85µM*,0.0%,1.2%,-3.6%
CC1=NNC(=O)/C1=C\c1cn(-c2ccccc2)nc1-c1ccc(F)cc1,53.5%,-2.1%,5.22µM*,-5.1%
CC(=O)c1cccc(NS(=O)(=O)c2ccc(N/C=C\C(=O)c3ccc(F)cc3)cc2)c1,?,5.4%,?,?

# Screening results: PubChem, National Center for Advancing Translational Sciences (NCATS)
